Test results published in PubChem BioAssay (NCI).
About 83,000 compounds went through this panel and 20% of them were active in at least one assay; those are over-represented in the sample as a whole.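 48-hour exposure, single concentration, 96-well plates; percent growth endpoint where 0 means no net growth. Active: below 10.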 A number with no mark means an inactive call. Calls of active or inactive are those of the source.

Tests used:
Assay in all cases: NCI-60 one-dose screen, 48 h (100 = growth as untreated, 0 = no growth, -100 = all killed)
Conditions in all cases: 10 µM unless noted
[1] = tested on: NCI-H226 lung
[2] = tested on: NCI-H322M lung
[3] = tested on: HOP-62 NSCLC
[4] = tested on: NCI-H460 lung
[5] = tested on: NCI-H522 lung
[6] = tested on: A549/ATCC NSCLC
[7] = tested on: 786-0 renal
[8] = tested on: COLO 205 colon
[9] = tested on: DU-145 prostate
[10] = tested on: K-562 leukemia
[11] = tested on: MALME-3M melanoma
[12] = tested on: MDA-MB-231 breast
[13] = tested on: RXF 393 renal
[14] = tested on: SF-268 CNS
[15] = tested on: SF-295 CNS
[16] = tested on: SF-539 CNS
[17] = tested on: UACC-257 melanoma
[18] = tested on: HCT-15 colon
[19] = tested on: M14 melanoma

SMILES | growth [1] | growth [2] | growth [3] | growth [4] | growth [5] | growth [6] | growth [7] | growth [8] | growth [9] | growth [10] | growth [11] | growth [12] | growth [13] | growth [14] | growth [15] | growth [16] | growth [17] | growth [18] | growth [19]
Cc1scc2c1N(C(=O)CN1CCN(C)CC1)c1ccccc1NC2=O | 109% | 105% | 103% | 124% | 104% | 104% | 98.8% | 108% | 118% | 108% | 108% | 99.6% | 111% | 110% | 101% | 112% | 106% | 107% | 
Cc1cc(C(C)(C)c2cc(C)c(O)c(CN(C)C)c2)cc(CN(C)C)c1O | 96.5% | 70.7% | 99.8% | 101% | 85.7% | 97.7% | 73.1% | 89% | 97.1% | 76.6% | 57.7% | 59.5% | 61.5% | 101% | 100% | 80.3% | 85% | 80.8% | 77.7%
Cc1cc(C)c2c(c1)N1OC(C2)C[C@H]1/C=C/c1ccccc1 (some centres not stated) | 77.6% | 81.3% | 111% | 112% | 84.7% | 95.2% | 102% | 111% | 117% | 88.2% | 103% | 101% | 115% | 107% | 108% | 111% | 113% | 88.7% | 104%
CC/C(=C\c1ccc(N(C)C)cc1)c1nc2ccccc2c(=O)[nH]1 | 110% | 104% | 108% | 102% | 103% | 98% | 94.6% |  | 105% | 71.4% | 144% | 91.2% | 99.6% | 92.9% |  | 106% | 111% | 99.8% | 121%
C[C@@H]1CC[C@H]2[C@@H](C)C(O)O[C@@H]3O[C@]4(C)CC[C@@H]1[C@]32OO4 (some centres not stated) | 69.8% | 68.9% | 59.4% | 30.6% | -8.88% (active) | 41.5% | 46.1% | 6.72% (active) | 75.1% | 10.8% | 28.3% | 77.4% | 49.3% | 52.7% | 26.4% | 33.6% | 38.3% | 10.7% | 29.8%
Nc1ncc(-c2cnn(C3CCNCC3)c2)cc1-c1nc2cc(Cl)ccc2o1 | -63.3% (active) | -59.1% (active) | -98.1% (active) | -100% (active) | -87.6% (active) | -100% (active) | -100% (active) | -100% (active) | -100% (active) | -100% (active) | -92.5% (active) | -91.7% (active) | -96.4% (active) | -83.4% (active) | -78.7% (active) | -100% (active) | -93.3% (active) | -84.9% (active) | -100% (active)
CCCCCCCCCCCCCCCCCc1nccn1CCO | 97.3% | 78.1% | 68% | 24.6% | 52.6% | 64.7% | 62.3% | 19% | 90% | 3.81% (active) | 89.7% | 69.6% | 72.3% | 73.5% | 144% | 66.5% | 90.2% | 8.52% (active) | 64.9%
Cc1nn(-c2ccc(Br)cc2)c2nc3c(nc12)C(=O)C(=O)c1ccccc1-3 | 96.9% | 104% | 91.7% | 97.3% | 98.3% | 100% | 102% | 89.6% | 124% |  | 91.2% | 78.7% | 111% | 101% | 97.5% |  | 98.6% | 90.5% | 98.2%
